Laboratory results reported in the supplement of paper PMC11732987, “Enantioselective OTUD7B fragment discovery through chemoproteomics screening and high-throughput optimisation” (Communications Chemistry, 2025).

Legend:
Test in all cases: log2 ratio of Biotin-Ahx-Ub-VS probe labelling (fragment/DMSO); higher = less target engagement (more negative = stronger competition), active = hit call of the paper (q ≤ 0.05, log2 ratio ≤ -1)
Details in all cases: compound concentration: 200 uM; treatment time: 3 h
[1] = target: T1, OTUD6B (UniProt Q8N6M0)
T1 sequence (whole entry): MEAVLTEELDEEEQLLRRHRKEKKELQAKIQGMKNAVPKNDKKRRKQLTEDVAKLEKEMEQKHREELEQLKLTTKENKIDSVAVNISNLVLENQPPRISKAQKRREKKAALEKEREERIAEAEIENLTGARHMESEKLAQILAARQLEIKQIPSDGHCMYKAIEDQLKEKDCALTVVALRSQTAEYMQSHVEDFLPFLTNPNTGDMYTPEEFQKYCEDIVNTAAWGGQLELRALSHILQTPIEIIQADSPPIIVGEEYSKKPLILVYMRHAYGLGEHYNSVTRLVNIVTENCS
Method in brief: (§1)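 HEK293T lysate, 495 µg per sample in Tris/CHAPS/IGEPAL buffer with protease inhibitors, was treated in triplicate with fragment at 200 µM or vehicle for 3 h and then with Biotin-Ahx-Ub-VS at 0.5 µM final for 1 h. Labelled DUBs were NeutrAvidin-enriched, digested with LysC and trypsin, and run by diaPASEF LC-MS/MS. Spectronaut label-free quantities were global-median-normalised, and values are average log2 fragment/vehicle ratios by unpaired t-test on proteins with ≥2 unique peptides.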

[2] = target: T2, OTUD7B (UniProt Q6GQQ9)
T2 sequence (whole entry): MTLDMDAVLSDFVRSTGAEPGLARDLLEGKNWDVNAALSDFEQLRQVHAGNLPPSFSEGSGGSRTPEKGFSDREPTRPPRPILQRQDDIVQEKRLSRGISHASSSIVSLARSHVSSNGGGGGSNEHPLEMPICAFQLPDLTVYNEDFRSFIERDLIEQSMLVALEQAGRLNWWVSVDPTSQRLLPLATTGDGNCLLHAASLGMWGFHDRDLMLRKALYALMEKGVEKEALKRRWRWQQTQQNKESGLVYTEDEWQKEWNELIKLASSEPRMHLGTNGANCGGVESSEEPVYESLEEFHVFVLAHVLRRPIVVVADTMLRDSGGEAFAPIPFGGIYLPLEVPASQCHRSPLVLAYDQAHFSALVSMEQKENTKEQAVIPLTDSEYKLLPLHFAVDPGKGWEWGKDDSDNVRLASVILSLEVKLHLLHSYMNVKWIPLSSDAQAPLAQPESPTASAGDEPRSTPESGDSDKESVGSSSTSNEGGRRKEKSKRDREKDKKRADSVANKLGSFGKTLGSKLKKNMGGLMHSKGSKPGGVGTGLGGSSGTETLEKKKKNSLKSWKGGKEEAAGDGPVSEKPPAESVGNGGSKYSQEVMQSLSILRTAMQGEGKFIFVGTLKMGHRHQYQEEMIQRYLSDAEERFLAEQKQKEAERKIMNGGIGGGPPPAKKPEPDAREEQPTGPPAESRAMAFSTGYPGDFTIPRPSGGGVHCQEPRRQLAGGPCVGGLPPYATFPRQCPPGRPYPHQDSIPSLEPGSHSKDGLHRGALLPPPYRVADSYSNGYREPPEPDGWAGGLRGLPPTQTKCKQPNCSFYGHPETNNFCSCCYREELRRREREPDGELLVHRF
Method in brief: as §1

[3] = target: PRPF8 (UniProt Q6P2Q9)
Method in brief: as §1

[4] = target: T3, PSMD7 (UniProt P51665)
T3 sequence (whole entry): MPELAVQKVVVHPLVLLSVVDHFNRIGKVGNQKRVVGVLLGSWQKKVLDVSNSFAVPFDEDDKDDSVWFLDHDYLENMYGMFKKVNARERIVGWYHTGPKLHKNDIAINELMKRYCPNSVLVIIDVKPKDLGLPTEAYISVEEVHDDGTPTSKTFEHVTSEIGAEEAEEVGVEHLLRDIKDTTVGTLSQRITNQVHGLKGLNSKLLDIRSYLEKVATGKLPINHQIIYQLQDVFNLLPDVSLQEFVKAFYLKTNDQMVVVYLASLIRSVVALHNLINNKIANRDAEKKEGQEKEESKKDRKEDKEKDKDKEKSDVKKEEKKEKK
Method in brief: as §1

[5] = target: UCHL1 (UniProt P09936)
Method in brief: as §1

[6] = target: T4, UCHL3 (UniProt P15374)
T4 sequence (whole entry): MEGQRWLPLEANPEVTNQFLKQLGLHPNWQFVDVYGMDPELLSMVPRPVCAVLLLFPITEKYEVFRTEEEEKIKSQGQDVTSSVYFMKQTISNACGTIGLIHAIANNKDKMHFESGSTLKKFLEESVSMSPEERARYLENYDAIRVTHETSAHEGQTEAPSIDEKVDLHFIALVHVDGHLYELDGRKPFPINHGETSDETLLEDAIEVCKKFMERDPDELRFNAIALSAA
Method in brief: as §1

[7] = target: T5, UCHL5 (UniProt Q9Y5K5)
T5 sequence (whole entry): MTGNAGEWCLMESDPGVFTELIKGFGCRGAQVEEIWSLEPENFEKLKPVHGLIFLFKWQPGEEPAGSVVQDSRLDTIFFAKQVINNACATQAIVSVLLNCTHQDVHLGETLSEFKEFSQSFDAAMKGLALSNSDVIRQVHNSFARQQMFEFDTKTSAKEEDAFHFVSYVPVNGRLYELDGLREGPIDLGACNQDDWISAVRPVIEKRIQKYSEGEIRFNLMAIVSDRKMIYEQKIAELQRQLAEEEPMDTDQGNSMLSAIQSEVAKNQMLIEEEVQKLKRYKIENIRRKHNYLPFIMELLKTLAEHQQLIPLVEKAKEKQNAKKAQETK
Method in brief: as §1

[8] = target: USP10 (UniProt Q14694)
Method in brief: as §1

[9] = target: T6, USP15 (UniProt Q9Y4E8)
T6 sequence (whole entry): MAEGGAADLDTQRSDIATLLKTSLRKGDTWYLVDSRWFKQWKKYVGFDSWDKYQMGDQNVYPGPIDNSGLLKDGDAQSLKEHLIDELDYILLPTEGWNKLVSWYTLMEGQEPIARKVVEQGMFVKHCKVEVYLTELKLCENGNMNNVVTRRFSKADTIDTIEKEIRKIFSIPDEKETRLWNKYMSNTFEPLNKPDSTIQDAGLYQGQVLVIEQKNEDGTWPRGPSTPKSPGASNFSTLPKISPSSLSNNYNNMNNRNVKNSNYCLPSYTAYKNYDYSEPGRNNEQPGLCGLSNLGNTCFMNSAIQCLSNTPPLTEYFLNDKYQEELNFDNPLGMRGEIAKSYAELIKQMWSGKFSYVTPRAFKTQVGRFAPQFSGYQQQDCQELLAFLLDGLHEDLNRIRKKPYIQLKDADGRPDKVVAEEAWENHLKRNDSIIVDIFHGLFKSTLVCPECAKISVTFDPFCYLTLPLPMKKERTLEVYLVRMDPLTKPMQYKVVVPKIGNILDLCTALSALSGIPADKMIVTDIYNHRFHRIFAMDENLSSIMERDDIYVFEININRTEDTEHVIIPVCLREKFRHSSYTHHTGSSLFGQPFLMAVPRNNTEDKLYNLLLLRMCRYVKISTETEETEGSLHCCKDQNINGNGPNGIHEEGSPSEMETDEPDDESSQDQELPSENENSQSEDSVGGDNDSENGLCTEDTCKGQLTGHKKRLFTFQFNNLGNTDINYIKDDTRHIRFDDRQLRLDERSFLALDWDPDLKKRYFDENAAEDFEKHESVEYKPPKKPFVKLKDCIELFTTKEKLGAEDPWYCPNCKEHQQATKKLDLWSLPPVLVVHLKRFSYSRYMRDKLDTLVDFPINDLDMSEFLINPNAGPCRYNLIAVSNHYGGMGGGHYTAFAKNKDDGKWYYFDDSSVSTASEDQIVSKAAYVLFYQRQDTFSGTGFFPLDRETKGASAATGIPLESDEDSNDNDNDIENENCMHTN
Method in brief: as §1

Measured: log2 ratio of Biotin-Ahx-Ub-VS probe labelling

Chain of USP10 (Q14694 whole entry): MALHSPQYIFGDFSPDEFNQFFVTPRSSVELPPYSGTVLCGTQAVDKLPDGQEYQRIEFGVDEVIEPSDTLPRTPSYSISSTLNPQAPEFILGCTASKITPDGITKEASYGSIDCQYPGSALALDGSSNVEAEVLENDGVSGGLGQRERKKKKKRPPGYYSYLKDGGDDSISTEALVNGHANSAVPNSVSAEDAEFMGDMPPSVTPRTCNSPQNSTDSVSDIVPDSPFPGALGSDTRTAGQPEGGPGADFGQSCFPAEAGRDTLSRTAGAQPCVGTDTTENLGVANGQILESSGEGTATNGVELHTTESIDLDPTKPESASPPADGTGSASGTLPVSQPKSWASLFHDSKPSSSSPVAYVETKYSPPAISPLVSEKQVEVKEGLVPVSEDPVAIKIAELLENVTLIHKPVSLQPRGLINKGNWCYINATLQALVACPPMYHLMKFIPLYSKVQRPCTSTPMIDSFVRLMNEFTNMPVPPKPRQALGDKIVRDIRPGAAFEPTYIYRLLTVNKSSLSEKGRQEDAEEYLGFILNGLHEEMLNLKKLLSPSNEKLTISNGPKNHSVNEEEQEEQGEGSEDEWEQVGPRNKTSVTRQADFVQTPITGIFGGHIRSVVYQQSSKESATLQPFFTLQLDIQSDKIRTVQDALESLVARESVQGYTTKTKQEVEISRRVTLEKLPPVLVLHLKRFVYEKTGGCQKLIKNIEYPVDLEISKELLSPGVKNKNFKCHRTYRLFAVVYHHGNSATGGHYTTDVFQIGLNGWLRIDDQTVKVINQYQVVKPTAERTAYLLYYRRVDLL
Chain of UCHL1 (P09936 whole entry, looked up): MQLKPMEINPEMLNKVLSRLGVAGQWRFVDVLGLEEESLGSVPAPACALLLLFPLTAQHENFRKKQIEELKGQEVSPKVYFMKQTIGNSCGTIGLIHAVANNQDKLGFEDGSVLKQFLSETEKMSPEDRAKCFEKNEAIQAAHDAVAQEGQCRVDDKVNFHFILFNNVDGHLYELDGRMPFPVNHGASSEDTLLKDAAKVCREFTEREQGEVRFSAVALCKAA

Cc1n[nH]c2c1CN(C(=O)CCl)CC2
inactive: [1] -0.715 | [3] 0.0355 | [4] -0.368 | [5] -1.15 | [6] -0.699 | [7] -0.886 | [8] -0.519 | [9] -0.982
active: [2] -1.53
